The whole screen tested about 390,000 compounds, of which about 17,000 (4.4%) were called active. About 8% were inconclusive and are not listed. What follows is part of a selection rich in actives, with near analogues and random picks from the rest. Values without a mark were called inactive. Calls come from the whole dose curve; as a rule, active = well fitted inhibition curve with a large enough effect; inconclusive = small, poorly fitted or top-dose-only effect; inactive = no such curve, though single readings can be large or run the other way.
Target: Lysine-specific demethylase 4A (Homo sapiens) (UniProt O75164)
Sequence (O75164 whole entry, looked up, the tested form may be a part): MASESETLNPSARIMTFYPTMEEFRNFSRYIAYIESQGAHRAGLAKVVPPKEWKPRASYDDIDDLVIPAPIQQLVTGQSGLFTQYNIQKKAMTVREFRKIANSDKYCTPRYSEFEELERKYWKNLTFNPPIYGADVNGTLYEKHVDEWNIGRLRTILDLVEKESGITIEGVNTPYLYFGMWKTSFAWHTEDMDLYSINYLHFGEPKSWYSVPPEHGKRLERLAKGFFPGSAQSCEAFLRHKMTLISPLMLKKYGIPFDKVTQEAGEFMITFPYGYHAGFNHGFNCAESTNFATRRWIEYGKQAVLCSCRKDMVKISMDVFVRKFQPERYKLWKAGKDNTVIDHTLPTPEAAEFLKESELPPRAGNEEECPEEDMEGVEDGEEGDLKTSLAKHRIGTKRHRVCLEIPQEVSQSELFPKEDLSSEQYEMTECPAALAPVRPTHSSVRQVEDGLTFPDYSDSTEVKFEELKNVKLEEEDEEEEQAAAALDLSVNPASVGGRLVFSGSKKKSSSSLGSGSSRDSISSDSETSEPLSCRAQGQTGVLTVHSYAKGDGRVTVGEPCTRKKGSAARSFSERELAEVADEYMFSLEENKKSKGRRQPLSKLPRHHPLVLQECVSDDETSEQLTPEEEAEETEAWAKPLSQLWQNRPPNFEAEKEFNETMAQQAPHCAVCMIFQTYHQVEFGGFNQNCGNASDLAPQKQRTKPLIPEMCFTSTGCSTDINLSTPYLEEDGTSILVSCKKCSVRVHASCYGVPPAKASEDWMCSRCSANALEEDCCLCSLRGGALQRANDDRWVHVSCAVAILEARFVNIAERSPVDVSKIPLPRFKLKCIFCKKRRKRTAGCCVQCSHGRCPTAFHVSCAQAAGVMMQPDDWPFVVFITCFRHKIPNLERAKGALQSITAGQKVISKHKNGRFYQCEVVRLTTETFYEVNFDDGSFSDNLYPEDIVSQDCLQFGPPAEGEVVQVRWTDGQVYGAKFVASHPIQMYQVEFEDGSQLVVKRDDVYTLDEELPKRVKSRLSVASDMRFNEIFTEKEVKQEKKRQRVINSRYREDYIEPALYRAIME
Assay: qHTS Assay for Inhibitors of JMJD2A-Tudor Domain; note: nearly all actives have a fitted effect of over 50% in size
Conditions: AlphaScreen JMJD2A-Tudor / H3K4me3 peptide binding; series mostly up to 114 µM; activity change, negative = inhibition: at the top concentration
Source text: JMJD2A is a jumonji-domain-containing lysine demethylase that uses Fe(II) together with 2-OG to effect oxidative demethylation of histones. Methylation is one of many […] modification that affect epigenetic transcription. […] It is proposed that the functions of JmjD2A binding to the histones, is to maintain marks after they are installed and to spread the modifications by […], establishing a self-propagating cycle for rapid methylation over a large area of chromatin. […] Thus, small molecule targeting of the JMJD2A-tudor domain interaction with its target methylhistone mark is expected to enable sophisticated experiments probing the fine regulatory pathways leading to selective demethylation of a given methyllysine locus based on the methylation state of adjacent histone marks. A quantitative high throughput AlphaScreen has been developed to identify small molecule inhibitors based on a protocol published by NCGC and SGC [4].
Although AlphaScreen has significant advantages with its utility in a variety of epigenetic target assays, the primary screening data provided in this deposition should be used with caution due to the prevalence of screening artifacts. The top compound concentration tested was high (>100uM) in this assay, which increases number of actives and potential artifacts. An AlphaScreen counterscreen is highly recommended to be run against any putative actives to eliminate non-specific artifacts. Alternatively, one can use other AlphaScreen assays in PubChem to filter out promiscuous hits.
[1] Lee, J. et al. Distinct binding modes specify the recognition of methylated histone H3K4 and H4K20 by JMJD2A-tudor. Nat Struct Mol Biol. 15(1); 109-11. 2008. PMID: 18084306
[2] Yasgar, et al. Compound Management for Quantitative High-Throughput Screening. JALA. 2008 Apr;13(2):79-89. PMID: 18496600
[3] Inglese, et al. Quantitative high-throughput screening: a titration-based approach that efficiently identifies biological activities in large chemical libraries. Proc Natl Acad Sci. 1;103(31):11473-8. 2006. PMID: 16864780
[4] Quinn et al. A homogeneous method for investigation of methyl-dependent protein-protein interactions in epigenetics. Nucleic Acids Res., 38(2):e11. 2010. PMID: […]
[5] Baell,Holloway. New substructure filters for removal of pan assay interference compounds (PAINS) from screening libraries and for their exclusion in bioassays. J Med Chem. 53(7):2719-40. 2010. PMID: 20131845
NIH Molecular Libraries Probe Production Network [MLPCN]
NIH Chemical Genomics Center [NCGC]
Structural Genomics Consortium (SGC)
To each well of a 1,536w plate, 2ul of JMJD2A-Tudor (final 100nM) and 1ul biotinylated histone peptide methylated at Lys4 [b-H3(1-18)K4me3] (final 50nM) were added in 1x PBS buffer, pH 7.4, containing 0.01% Tween-20, using a nanoliter dispenser. Formation of a protein-peptide complex proceeded at room temperature for 30 min. A Kalypsys pin-tool transferred 23nl of library compound solution in DMSO to each well. Following a 30 min incubation of the protein-peptide complex with compounds at room temperature, a mixture of 40 µg/mL each streptavidin-coated donor and nickel chelate acceptor AlphaScreen beads (final 10 µg/mL) was added in a 1ul dispense for a final volume of 4ul, followed by a brief centrifugation (1000 rpm, 1 min). Plates were incubated protected from the light for 20 min at room temperature. Microplates were then read on an EnVision multilabel plate reader using the 1,536 plate HTS AlphaScreen aperture (excitation time 80 ms, measurement time 240 ms).
% is set by controls: 0 for no effect and ±100 for the full control effect; potency is the fitted concentration of half-maximal effect.

Structure (SMILES)	activity change, negative = inhibition	Potency
O=C(c1ccc(F)cc1)N1CCC(n2nnc3ccccc32)CC1	-0.369%	
CC1CCN(CCC(=O)Nc2ccccc2)CC1	-6.38%	
COCCNC(=O)c1ccc2c(c1)N=C(C)c1cc(C)ccc1S2	-22.3%	
CC(C)(C)n1c(=O)[nH]c2c(c1=O)CCC2	4.4%	
CCc1ccc(NC(=O)CN2C(=O)CCSc3ccc(S(=O)(=O)N4CCCC4)cc32)cc1	-8.95%	
Cc1cccn2c(=O)c3cc(C(=O)NC(C)c4ccccc4)c(=N)n(CCCO)c3nc12 (stereo not given)	-10%	
CCN(C(=O)CN1CCN(Cc2ccccc2)CC1)c1c(N)n(Cc2ccccc2)c(=O)[nH]c1=O		12.6 µM (active)
COc1ccc(NC(=O)C(=O)NCc2ccco2)cc1	-10.1%	
CCOCCCNCc1ccc(OCc2ccc(F)cc2)c(OC)c1	3.44%	
CCCCn1cc(S(=O)(=O)c2ccc(OCC)cc2)c(=O)c2cc(OC)c(OC)cc21	-12.3%	
CCOc1ccc(CCNC(=O)c2cc3c(=O)n(C)c4ccccc4c3n2C)cc1	-18.5%	
CC1=C/C(=N\OS(=O)(=O)c2ccccc2)C=CC1=O		22.4 µM (active)
Cc1cccc(N2CCN(C3=C(c4ccccc4)C(=O)c4ccccc43)CC2)c1C		5.62 µM (active)
O=C(CCC(=O)N/N=C/c1ccc(Br)o1)N/N=C/c1ccc(Br)o1	-12.7%	
CCc1ccc(C2CC(=O)c3c([nH]c(C(=O)OCc4ccc(C)cc4)c3C)C2)cc1 (stereo not given)	-5.14%	
COc1cc(/C=C/C(=O)Nc2ccc(OC)c(S(=O)(=O)N3CCOCC3)c2)ccc1OCC#N	-21.4%	
Cn1c(SCc2nc3ccccc3s2)nnc1-c1ccc2c(c1)OCO2		31.6 µM (active)
O=C(Nc1nc2ccc(F)cc2s1)c1nc(SCc2ccccc2F)ncc1Cl	-16.7%	
CCC(C)Nc1oc(-c2ccc(COc3ccc(Cl)cc3)o2)nc1C#N (stereo not given)	-23.2%	
CN(C)c1ccc(C(CNS(=O)(=O)c2cc(F)ccc2F)N2CCOCC2)cc1 (stereo not given)	-27.5%	
Cc1cccc(N2CCN(C(=O)c3cccc(S(=O)(=O)N4CCc5ccccc5C4)c3)CC2C)c1 (stereo not given)	-19.5%	
O=C(C1=C(O)C(=O)N(c2ncccn2)C1c1cccs1)c1ccco1 (stereo not given)		20 µM (active)
ON=C1/C(=N\O)CC2(C/C1=N/O)OCCO2		28.2 µM (active)
COc1ccc(NC(=O)CN2CCCN(Cc3ccccc3)S2(=O)=O)cc1	-17.2%	
Cc1ccc2c(c1)C1CN(C)CCC1N2C(=S)Nc1ccc(OC(F)F)cc1 (stereo not given)	-26.8%	

Structure (SMILES)	activity change, negative = inhibition	Potency
O=C(Cn1nc(Cc2cccnc2)c2ccccc2c1=O)N1CCN(c2ccccc2F)CC1	-17.9%	
CC(=O)Oc1ccc(OC(C)=O)c2c1C1C=CC2CC1		22.4 µM (active)
O=S(=O)(NC1CC1)c1ccc(Cl)cc1	-7.53%	
Cc1ccc(OCC(=O)OCc2cc(=O)n3nc(C4CC4)sc3n2)cc1	-10.7%	
Cc1ccc(Cl)cc1NC(=O)C(C)n1nnc2sc(-c3ccccc3)cc2c1=O (stereo not given)		50.1 µM (active)
O=C(Nc1nnc(Cc2ccccc2)s1)c1cnccn1		50.1 µM (active)
CC(=O)c1ccc(NC(=O)Cn2c(=O)oc3ccccc32)cc1	-6.82%	
CCOC(=O)c1ccc(NC2Nc3cc(C)nn3S2)cc1 (stereo not given)	-23.3%	
COc1cccc2c1cc1c(=O)n(CC(=O)N3CCN(c4cccc(Cl)c4)CC3)nc(C)n12	-10.5%	
CCOC(=O)c1ccc(N2C(=O)c3n[nH]c(C)c3C2c2ccc(O)c(OC)c2)cc1 (stereo not given)	-19.7%	
CN1CCN(CCC(=O)N/N=C/C=C2\N(C)c3ccccc3C2(C)C)CC1	-34.9%	
O=c1c(NCc2cccs2)nccn1-c1ccccc1	-30.5%	
COc1ccccc1N1CCN(/N=C/c2ccc(O)cc2O)CC1	-20.3%	
COC(=O)c1ccccc1NC(=O)c1cc(-c2ccccc2O)no1	-21.7%	
CCOC(=O)C(NC(C)=O)C(=O)Nc1ccc(OC)cc1 (stereo not given)	-15.2%	
O=C(N/N=C/c1ccccn1)c1cccc(NC(=O)c2ccc(Cl)cc2)c1	5.02%	
COc1ccccc1NC(=O)CSC1=Nc2ccccc2C2=NC(CC(=O)NCc3cccs3)C(=O)N12 (stereo not given)	-15.7%	
CCN(CCCNC(=O)c1cc(Nc2ccc(OC)cc2)nc2ccccc12)c1cccc(C)c1	-27%	
Cc1ccc(S(=O)(=O)N2CCCc3cc(NS(=O)(=O)c4cc(C)ccc4C)ccc32)cc1	-24.2%	
COc1ccc(OC)c2sc(N3CCN(C(=O)C4COc5ccccc5O4)CC3)nc12 (stereo not given)	-18.2%	
COCCn1c(SCC(=O)Nc2nc(C)cs2)nnc1C(C)C	-6.34%	
Cc1ccc(NC(=O)CNCc2ccccn2)cc1S(=O)(=O)N(C)C		56.2 µM (active)
CCOc1ccc(NC(=O)Cn2c(=O)n(CCCC(=O)NCc3ccc4c(c3)OCO4)c(=O)c3ccccc32)cc1	-5.46%	
CN1CCN(c2oc(-c3ccc(COc4ccc(Cl)cc4)o3)nc2C#N)CC1		39.8 µM (active)
CCOC(=O)c1cccc(NC(=O)Cn2cnc3nc4c(cc3c2=O)CCCC4)c1	-1.92%	

— PubChem BioAssay AID504339 (National Center for Advancing Translational Sciences (NCATS), 2011)
